Calls of active or inactive are those of the source. Where a call stands in place of a potency, no number is given. The call rests on the fitted dose curve. Numbered stars: 1 amine (or outer) side, 2 acyl side, 3 side chain; on linkers, the order of the positions; unused ones are H or OH. Bridge positions count the residues as written; N and C are the ends. Square brackets hold non-standard residues; d marks the D form. Peptide text beside a SMILES is read from it. I, II: the chains in the order shown. Actinocin(9to1) = Cc1c2oc3c(C)ccc(C(=O)[*:1])c3nc-2c(C(=O)[*:2])c(N)c1=O; NMeV = CN[C@H](C(=O)O)C(C)C; Sar = CNCC(=O)O
What follows are molecules tested against Gonadotropin-releasing hormone receptor (Homo sapiens) (UniProt P30968) (assay: Human gonadotropin-releasing hormone receptor (GnRHR) small molecule agonists, calcium flux assay in GnRHR-HEK293 cells (AID 1920063; further: nearly all actives have a fitted effect of over 35% in size)). Conditions: calcium flux fluorescence, agonist mode; series mostly up to 57.6 µM.
Sequence of Gonadotropin-releasing hormone receptor (Homo sapiens) (P30968 whole entry, looked up): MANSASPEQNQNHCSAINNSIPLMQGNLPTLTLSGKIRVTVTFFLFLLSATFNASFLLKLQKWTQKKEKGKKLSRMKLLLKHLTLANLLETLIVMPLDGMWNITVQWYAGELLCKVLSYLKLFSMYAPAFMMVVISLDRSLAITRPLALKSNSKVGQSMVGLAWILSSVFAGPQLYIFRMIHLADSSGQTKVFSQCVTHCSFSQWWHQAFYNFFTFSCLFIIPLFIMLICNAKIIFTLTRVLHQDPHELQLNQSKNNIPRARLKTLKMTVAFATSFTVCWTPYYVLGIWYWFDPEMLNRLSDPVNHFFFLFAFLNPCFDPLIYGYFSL
Description: National Center for Advancing Translational Sciences [NCATS]
Division of Preclinical Innovation [DPI]
U.S. Environmental Protection Agency [EPA]
National Institutes of Environmental Health Sciences [NIEHS]
National Toxicology Program [NTP]
U.S. Food and Drug Administration [FDA]
Gonadotropin-releasing hormone receptor (GnRHR) is a G-protein-coupled receptor (GPCR) and acts (through phospholipase C) to increase intracellular inositol trisphosphate and then release intracellular calcium stores. Cell-based GnRHR-Hek293 calcium influx assay is using HEK293 cells that have been genetically engineered to express the human GnRHR, which activity can be measured by calcium signaling. A compound/drug can activate (agonist) GnRHR that can be monitored by levels of intracellular calcium.
GnRHR-HEK293 cells developed by Codex Corp contain human GnRHR reporter gene, which was stably integrated into HEK 293 cells. The compound activation can be detected by fluorescence intensity via calcium flux assay. This cell line has been used to screen the Tox21 10K compound library to identify GnRHR agonists.
GnRHR-Hek293 cells were dispensed at 1500cells/4uL/well in 1536-well black wall/clear bottom plates using a multidrop dispenser. After the assay plates were incubated at a 37 C/5% CO2 incubator for 18 hours, 4 uL of Calcium Dye Solution was added to each well. The plates were incubated at 37 C for 1 hour. For agonist mode, 23 nL of compounds dissolved in DMSO, positive controls or DMSO only was transferred to the assay plate by a pin tool station. The fluorescence intensity in the plates was measured using FDSS 7000EX kinetic plate reader with a filter set of Ex/Em=480/540 for 3 min at 1 sec intervals. Each test compound was measured at 15 concentrations and in triplicates.

SMILES | Potency
CN/C(=C\[N+](=O)[O-])NCCSCc1ccc(CN(C)C)o1 | inactive
Nc1nc(N)nc(-c2ccccc2)n1 | inactive
O=C(O)c1cc(=O)c2c(OCC(O)COc3cccc4oc(C(=O)O)cc(=O)c34)cccc2o1 | inactive
CC(=O)OCC1=C(C(=O)O)N2C(=O)[C@@H](NC(=O)Cc3cccs3)[C@H]2SC1 | inactive
Cc1c2oc3c(C)ccc(C(=O)N[C@@H]4C(=O)N[C@H](C(C)C)C(=O)N5CCC[C@H]5C(=O)N(C)CC(=O)N(C)[C@@H](C(C)C)C(=O)O[C@@H]4C)c3nc-2c(C(=O)N[C@@H]2C(=O)N[C@H](C(C)C)C(=O)N3CCC[C@H]3C(=O)N(C)CC(=O)N(C)[C@@H](C(C)C)C(=O)O[C@@H]2C)c(N)c1=O (I: T[dV]P[Sar][NMeV] / II: T[dV]P[Sar][NMeV]; ester I:1-I:C, II:1-II:C; linker I:N-II:N via Actinocin(9to1)) | inactive
CCCCCCCCCCCCOCCO | inactive
CC(CO)c1ccccc1 (stereo not given) | inactive
Cc1ccccc1N=O | inactive
CCC(=O)OC(C)(C)C1CC=C(C)CC1 (stereo not given) | inactive
Cc1nc2ccccc2s1 | inactive
CCN(CC)c1ccc(C(=O)c2ccccc2C(=O)O)c(O)c1 | inactive
O=C(O)c1ccc(C(=O)O)c(C(=O)O)c1 | inactive
CCn1cc(C(=O)O)c(=O)c2cnc(N3CCNCC3)nc21 | inactive
CC(CN1c2ccccc2Sc2ccccc21)N(C)C (stereo not given) | inactive
O=C(O)CNc1ccccc1 | inactive
CC(C)CC(C)O (stereo not given) | inactive
Nc1c2ccccc2nc2ccccc12 | inactive
Nc1ccc(O)cc1 | inactive
C=CC(=O)CCCCC | inactive
C=C[C@H]1CN2CC[C@H]1C[C@H]2[C@H](O)c1ccnc2ccc(OC)cc12 | inactive

SMILES | Potency
Cc1oncc1C(=O)Nc1ccc(C(F)(F)F)cc1 | inactive
CC1=CC[C@H](CC=O)C1(C)C | inactive
CCCCCCCCCCCCCCCCC | inactive
O=[N+]([O-])c1ccc(CCO)cc1 | inactive
CC1=CCC(=O)O1 | inactive
Cc1ccc(C)cc1 | inactive
N#CCC(=O)O | inactive
c1ccc(CNCc2ccccc2)cc1 | inactive
CCNc1nc(N)nc(Cl)n1 | inactive
C#CC(O)CCC (stereo not given) | inactive
CCCC(=O)Nc1ccc(O)c(C(C)=O)c1 | inactive
CC#N | inactive
O=C1Cc2cc(Cl)ccc2N1 | inactive
CC(C)=CCCC(C)O (stereo not given) | inactive
CNCCO | inactive
O=c1cc(-c2ccccc2)oc2ccccc12 | inactive
CCCCCCCCCCCCCC[P+](CCCC)(CCCC)CCCC | inactive
Cc1ccc(O)c([N+](=O)[O-])c1 | inactive
COc1ccc(C(=O)c2cccc(O)c2)c(OC)c1 | inactive
CCCC(=O)c1ccccc1 | inactive
